Source: PubChem BioAssay
Active and inactive are the calls of the source. No rule for the calls is given here.

Each compound was assayed against Pantothenate synthetase (Mycobacterium tuberculosis (strain ATCC 25618 / H37Rv)) (UniProt P9WIL5) (assay: Coupled enzyme confirmation of inhibitors against recombinant Mtb PanC (AID 375;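 also: 0% = full reaction with vehicle and 100% = no enzyme background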)). Conditions: coupled enzyme assay; at 10 µM, active compounds read high.
Sequence of Pantothenate synthetase (Mycobacterium tuberculosis (strain ATCC 25618 / H37Rv)) (P9WIL5 whole entry, looked up): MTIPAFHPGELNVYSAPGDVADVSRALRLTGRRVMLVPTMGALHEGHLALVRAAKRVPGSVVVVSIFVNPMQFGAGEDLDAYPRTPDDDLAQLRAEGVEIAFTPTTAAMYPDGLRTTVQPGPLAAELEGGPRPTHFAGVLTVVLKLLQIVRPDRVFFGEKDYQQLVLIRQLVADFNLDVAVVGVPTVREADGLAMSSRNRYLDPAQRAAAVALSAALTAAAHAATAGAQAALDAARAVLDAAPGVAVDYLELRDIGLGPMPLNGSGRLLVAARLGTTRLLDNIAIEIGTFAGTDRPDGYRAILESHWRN

`COc1ccc(C)cc1NC(=O)c1nc2nc(C)cc(C)n2n1` was tested. Which inhibition did it give?
Its inhibition is 7% (inactive).

Which inhibition does the source give for `Cc1cc(C)c(OCC(=O)Nc2cccc(O)c2)cc1C` here?
Its inhibition is 0% (inactive).

`Cc1cc(C)n2cc(CSCc3ccco3)nc2n1` was tested. Which inhibition did it give?
Its inhibition is 2% (inactive).

How did the inhibition turn out when `Cc1ccc(NC(=O)C2CCCN2S(=O)(=O)c2cccc3cccnc23)cc1F` (stereo not given) was run?
Its inhibition is 0% (inactive).

How did the inhibition turn out when `C=CCn1c(SC(C)C(=O)NC2(C#N)CCCCC2)nnc1-c1ccc(OC)cc1` (stereo not given) was run?
Its inhibition is 5% (inactive).

For `O=C(OCC#CCSc1nc2ccccc2o1)c1ccco1`, which inhibition is on record?
Its inhibition is 0% (inactive).

Which inhibition does the source give for `O=C(Nc1ccccc1)N(Cc1cccnc1)Cc1ccco1` here?
Its inhibition is 0% (inactive).

How did the inhibition turn out when `NS(=O)(=O)c1ccc(NCc2c(F)cccc2Cl)cc1` was run?
Its inhibition is 2% (inactive).

How did the inhibition turn out when `Cc1ccc(S(=O)(=O)N2CCOCC2)cc1C(=O)Nc1ccccn1` was run?
Its inhibition is 0% (inactive).

`Cc1ccc(-c2nn[nH]n2)cc1` was tested. Which inhibition did it give?
The inhibition was 0% (inactive).

For `CCN(CCCNC(=O)C1CCN(S(=O)(=O)c2cccc3nonc23)CC1)Cc1ccccc1`, which inhibition is on record?
Its inhibition is 6% (inactive).

Which inhibition does the source give for `CCOc1ccc(N(CC(=O)NC2CCCC2)S(=O)(=O)c2c(C)[nH]c(=O)[nH]c2=O)cc1` here?
The inhibition was 0% (inactive).

`Cc1cc2c(cc1C)-c1nnnn1C(C)(C)C2` was tested. Which inhibition did it give?
The inhibition was 4% (inactive).

For `O=C(Nc1ccc(-c2nc3ncccc3o2)cc1)c1ccc(Br)o1`, which inhibition is on record?
The inhibition was 15% (inactive).

`CCOC(=O)C1CSc2[nH]c(=O)sc2C1c1ccccc1` (stereo not given) was tested. Which inhibition did it give?
The inhibition was 0% (inactive).

`Brc1c(NC2=NCCN2)ccc2nccnc12` was tested. Which inhibition did it give?
The inhibition was 0% (inactive).

`O=C(NCC1COc2ccccc2O1)C1CCCN(S(=O)(=O)c2cnc[nH]2)C1` (stereo not given) was tested. Which inhibition did it give?
Its inhibition is 0% (inactive).

How did the inhibition turn out when `O=C(NCc1ccc2c(c1)OCO2)c1ccccn1` was run?
Its inhibition is 6% (inactive).

How did the inhibition turn out when `CC(NC(=O)c1ccco1)c1ccc2c(c1)OCCO2` (stereo not given) was run?
Its inhibition is 0% (inactive).

With `N#CC1=C(N)S[C@H](C(=O)C23CC4CC(CC(C4)C2)C3)[C@H]1c1ccncc1` as the compound, how does the inhibition read?
The inhibition was 0% (inactive).

With `Cc1nc(NCc2ccccn2)c2ccccc2n1` as the compound, how does the inhibition read?
The inhibition was 7% (inactive).

How did the inhibition turn out when `CCn1c(CSc2ncccn2)nnc1SCC(=O)N1c2ccccc2CC1C` (stereo not given) was run?
Its inhibition is 6% (inactive).

`COC(=O)c1cc(OC)c(OC)cc1NC(=O)c1ccc(Br)o1` was tested. Which inhibition did it give?
The inhibition was 0% (inactive).

Which inhibition does the source give for `O=C(c1cc(C2CC2)on1)N1CCN(C(c2ccccc2)c2ccccc2)CC1` here?
The inhibition was 0% (inactive).

Which inhibition does the source give for `CC(C)(C)c1nc(CN2CCOCC2)ccc1O` here?
The inhibition was 1% (inactive).

Which inhibition does the source give for `O=c1[nH]c(/C(=N\O)c2ccccc2)no1` here?
Its inhibition is 0% (inactive).

For `COc1ccc(C2CC(=O)C(C=NCCN3CCOCC3)=C(O)C2)cc1` (stereo not given), which inhibition is on record?
Its inhibition is 0% (inactive).

For `CCOC(=O)C1CCCN(C(=O)c2ccc3c(=O)n(CCOC)c(=S)[nH]c3c2)C1` (stereo not given), which inhibition is on record?
Its inhibition is 2% (inactive).

How did the inhibition turn out when `CCOC(=O)N1CCC(N2C(=O)c3ccccc3C2Nc2ccccc2C)CC1` (stereo not given) was run?
Its inhibition is 4% (inactive).

`COC(=O)C1C(=O)C2=C(CC1C)NC(=O)CC2c1ccccc1` (stereo not given) was tested. Which inhibition did it give?
Its inhibition is 0% (inactive).

With `CC1CN=C(N(C(=O)Nc2ccccc2)c2ccc(S(=O)(=O)N3CCOCC3)cc2)S1` (stereo not given) as the compound, how does the inhibition read?
The inhibition was 0% (inactive).

Which inhibition does the source give for `CCCC(=O)Nc1cc(C)c2c(=O)oc3ccccc3c2n1` here?
The inhibition was 2% (inactive).

`CCN(CCNC(=O)CS(=O)(=O)Cc1nc(-c2cccc(OC)c2)oc1C)c1ccccc1` was tested. Which inhibition did it give?
Its inhibition is 0% (inactive).

How did the inhibition turn out when `CCOc1ccc(Nc2nc(Cc3nnc(SCC(N)=O)o3)cs2)cc1` was run?
Its inhibition is 0% (inactive).

How did the inhibition turn out when `COc1ccc(S(=O)(=O)Cc2ccc(C(=O)N3CCOCC3)o2)cc1` was run?
Its inhibition is 7% (inactive).

How did the inhibition turn out when `Nc1nnnn1/N=C/c1ccccc1OCc1ccccc1` was run?
Its inhibition is 0% (inactive).

Which inhibition does the source give for `Cn1c(=O)c2c(-c3ccccc3)n(CCCN3CCOCC3)cc2n(C)c1=O` here?
Its inhibition is 0% (inactive).

For `Cc1ccc(-c2noc(CN3C(C)CCCC3C)n2)cc1` (stereo not given), which inhibition is on record?
Its inhibition is 0% (inactive).

For `C=COC(=O)CSc1snc(SCC(=O)OC)c1C#N`, which inhibition is on record?
Its inhibition is 0% (inactive).

Which inhibition does the source give for `COc1ccc(Cn2nnnc2C(c2cccnc2)N2CCN(c3ccc(O)cc3)CC2)cc1` (stereo not given) here?
The inhibition was 0% (inactive).
